From the supplement of paper PMC7411054

Tests used:
Conditions in all cases: treatment time: 24 h
[1] = test system: A549-CANX-COX4; experiment: lowest phenotypically active concentration; higher = less potent
Summary of the method: (§1)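 Four wells per concentration (0.3, 1, 3 or 9 µM) were treated for 24 h in each of fifteen gene-edited reporter lines from A549, HepG2 and WPMY1 cells, then imaged live. After normalising live-cell features to solvent control wells, deviation was defined as ≥3 of 4 wells lying past the 95th percentile of control Euclidean distances. Reproducibility was defined as a median replicate Pearson correlation above the 95th percentile of non-replicates. Both had to hold for phenotypic activity.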

[2] = test system: A549-TP53BP1-CLTA; experiment: as above
Summary of the method: as §1

[3] = test system: HepG2-ACTB-RAB5A; experiment: as above
Summary of the method: as §1

[4] = test system: HepG2-CANX-COX4; experiment: as above
Summary of the method: as §1

[5] = test system: HepG2-GM130-SQSTM1; experiment: as above
Summary of the method: as §1

[6] = test system: HepG2-TP53BP1-CLTA; experiment: as above
Summary of the method: as §1

[7] = test system: HepG2-TUBA1B-RELA; experiment: as above
Summary of the method: as §1

[8] = test system: WPMY1-ACTB-RAB5A; experiment: as above
Summary of the method: as §1

[9] = test system: WPMY1-CANX-COX4; experiment: as above
Summary of the method: as §1

[10] = test system: WPMY1-TP53BP1-CLTA; experiment: as above
Summary of the method: as §1

[11] = test system: WPMY1-TUBA1B-RELA; experiment: as above
Summary of the method: as §1

[12] = test system: A549-CANX-COX4; experiment: phenotypically active (imaging signature differs from DMSO and reproducible) at any of 0.3-9 uM (binary (1 = active, 0 = inactive)); higher = active
Summary of the method: as §1

[13] = test system: A549-TP53BP1-CLTA; experiment: as above
Summary of the method: as §1

[14] = test system: HepG2-ACTB-RAB5A; experiment: as above
Summary of the method: as §1

[15] = test system: HepG2-CANX-COX4; experiment: as above
Summary of the method: as §1

[16] = test system: HepG2-GM130-SQSTM1; experiment: as above
Summary of the method: as §1

[17] = test system: HepG2-TP53BP1-CLTA; experiment: as above
Summary of the method: as §1

[18] = test system: HepG2-TUBA1B-RELA; experiment: as above
Summary of the method: as §1

[19] = test system: WPMY1-ACTB-RAB5A; experiment: as above
Summary of the method: as §1

[20] = test system: WPMY1-CANX-COX4; experiment: as above
Summary of the method: as §1

[21] = test system: WPMY1-GM130-SQSTM1; experiment: as above
Summary of the method: as §1

[22] = test system: WPMY1-TP53BP1-CLTA; experiment: as above
Summary of the method: as §1

[23] = test system: WPMY1-TUBA1B-RELA; experiment: as above
Summary of the method: as §1

[24] = test system: WPMY1-GM130-SQSTM1; experiment: lowest phenotypically active concentration; higher = less potent
Summary of the method: as §1

| SMILES | lowest phenotypically active concentration [1] | lowest phenotypically active concentration [2] | lowest phenotypically active concentration [3] | lowest phenotypically active concentration [4] | lowest phenotypically active concentration [5] | lowest phenotypically active concentration [6] | lowest phenotypically active concentration [7] | lowest phenotypically active concentration [8] | lowest phenotypically active concentration [9] | lowest phenotypically active concentration [10] | lowest phenotypically active concentration [11] | phenotypically active [12] | phenotypically active [13] | phenotypically active [14] | phenotypically active [15] | phenotypically active [16] | phenotypically active [17] | phenotypically active [18] | phenotypically active [19] | phenotypically active [20] | phenotypically active [21] | phenotypically active [22] | phenotypically active [23] | lowest phenotypically active concentration [24] |
| --- | --- | --- | --- | --- | --- | --- | --- | --- | --- | --- | --- | --- | --- | --- | --- | --- | --- | --- | --- | --- | --- | --- | --- | --- |
| COc1cc2ncn(-c3cc(OCc4ccccc4C(F)(F)F)c(C(N)=O)s3)c2cc1OC | 1 µM | 1 µM | ≤ 0.3 µM | ≤ 0.3 µM | ≤ 0.3 µM | ≤ 0.3 µM | ≤ 0.3 µM | ≤ 0.3 µM | 1 µM | 1 µM | ≤ 0.3 µM | 1 (active) | 1 (active) | 1 (active) | 1 (active) | 1 (active) | 1 (active) | 1 (active) | 1 (active) | 1 (active) | 0 (inactive) | 1 (active) | 1 (active) |  |
| C/C(=C/c1ccc(C(=O)O)cc1)c1ccc2c(c1)C(C)(C)CCC2(C)C |  |  |  |  |  |  |  |  | 9 µM | 3 µM |  | 0 (inactive) | 0 (inactive) | 0 (inactive) | 0 (inactive) | 0 (inactive) | 0 (inactive) | 0 (inactive) | 0 (inactive) | 1 (active) | 1 (active) | 1 (active) | 0 (inactive) | 3 µM |
| Nc1ccn([C@@H]2O[C@H](CO)[C@@H](O)C2(F)F)c(=O)n1 [gemcitabine] | ≤ 0.3 µM | ≤ 0.3 µM | ≤ 0.3 µM | ≤ 0.3 µM | ≤ 0.3 µM | ≤ 0.3 µM | ≤ 0.3 µM | ≤ 0.3 µM | ≤ 0.3 µM | ≤ 0.3 µM | ≤ 0.3 µM | 1 (active) | 1 (active) | 1 (active) | 1 (active) | 1 (active) | 1 (active) | 1 (active) | 1 (active) | 1 (active) | 1 (active) | 1 (active) | 1 (active) | ≤ 0.3 µM |
| Cc1nc(NC(=O)N2CCC[C@H]2C(N)=O)sc1-c1ccnc(C(C)(C)C(F)(F)F)c1 [alpelisib] | 3 µM | 9 µM | 1 µM | ≤ 0.3 µM | 1 µM | 9 µM | 1 µM |  | 3 µM | 3 µM | 9 µM | 1 (active) | 1 (active) | 1 (active) | 1 (active) | 1 (active) | 1 (active) | 1 (active) | 0 (inactive) | 1 (active) | 1 (active) | 1 (active) | 1 (active) | 3 µM |
| N#Cc1c(NC(=O)c2cccc3ccccc23)sc2c1CCCC2 | ≤ 0.3 µM | ≤ 0.3 µM | ≤ 0.3 µM | ≤ 0.3 µM | ≤ 0.3 µM | ≤ 0.3 µM | ≤ 0.3 µM | ≤ 0.3 µM | ≤ 0.3 µM | ≤ 0.3 µM | ≤ 0.3 µM | 1 (active) | 1 (active) | 1 (active) | 1 (active) | 1 (active) | 1 (active) | 1 (active) | 1 (active) | 1 (active) | 1 (active) | 1 (active) | 1 (active) | ≤ 0.3 µM |
| O=C(c1ccc(C(=O)N2CCC(N3CCCC3)CC2)c(Nc2ccccc2)c1)N1CCC(N2CCCC2)CC1 |  |  |  |  | 9 µM |  |  |  |  |  |  | 0 (inactive) | 0 (inactive) | 0 (inactive) | 0 (inactive) | 1 (active) | 0 (inactive) | 0 (inactive) | 0 (inactive) | 0 (inactive) | 0 (inactive) | 0 (inactive) | 0 (inactive) |  |
| Cc1ccc(S(=O)(=O)/C=C/C#N)cc1 |  |  |  |  |  |  |  |  | 9 µM |  |  | 0 (inactive) | 0 (inactive) | 0 (inactive) | 0 (inactive) | 0 (inactive) | 0 (inactive) | 0 (inactive) | 0 (inactive) | 1 (active) | 1 (active) | 0 (inactive) | 0 (inactive) | 9 µM |
| CCC1(c2ccccc2)NC(=O)N(C)C1=O (stereo not given) [Mephenytoin] |  |  |  |  |  |  |  |  |  |  |  | 0 (inactive) | 0 (inactive) | 0 (inactive) | 0 (inactive) | 0 (inactive) | 0 (inactive) | 0 (inactive) | 0 (inactive) | 0 (inactive) | 0 (inactive) | 0 (inactive) | 0 (inactive) |  |
| C[C@H]1O[C@H](O[C@H]2[C@H](O)[C@@H](O)[C@@H](O[C@H]3[C@H](O)[C@@H](O)[C@H](O)O[C@@H]3CO)O[C@@H]2CO)[C@H](O)[C@@H](O)[C@@H]1N[C@H]1C=C(CO)[C@@H](O)[C@H](O)[C@H]1O [Acarbose] |  |  |  |  |  |  |  |  |  |  |  | 0 (inactive) | 0 (inactive) | 0 (inactive) | 0 (inactive) | 0 (inactive) | 0 (inactive) | 0 (inactive) | 0 (inactive) | 0 (inactive) | 0 (inactive) | 0 (inactive) | 0 (inactive) |  |
